The source made the active and inactive calls. The calls were made as follows: active = hit-call score of the fitted dose curve at least 0.9, where 1 is the maximum; inactive = score below 0.9.
Experiment: CCTE_Shafer_MEA_acute_burst_percentage_mean: CCTE's Neural Acute Assay for Percentage of Spikes in a Burst, Shafer Lab (AID 2284017);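 as to AC50: curve fitted for loss of signal so potency reflects decreased burst percentage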
Experimental: CCTE_Shafer_MEA_acute assay is conducted using Axion Biosystems 48 well microelectrode array (MEA) plates and Maestro recording system. Each well of the MEA plate contains a grid of 16 microelectrodes embedded in the culture surface. Electrically active cells, such as neurons, can be cultured over the electrodes, and electrical activity in these cells can be recorded extracellularly. The spontaneous firing of neurons is captured from each electrode on a microsecond timescale providing both temporally and spatially precise data. […] The CCTE_Shafer_MEA_acute assay uses primary cultures of rat cortical neurons. As these cultures mature over time, neural networks develop functional activity and form cohesive networks in which electrical activity can be highly coordinated. Baseline 40-minute recordings are made on days post-plating 13 or 15, followed by a secondary 40-minute recording after chemical exposure.CCTE_Shafer_MEA_acute_burst_percentage_mean is a component of the CCTE_Shafer_MEA_acute assay. It measures the percentage of spikes (action potential firing) in a single-electrode burst (temporally-clustered groups of spikes) as the number of spikes in bursts divided by the total number of spikes during a recording in a microelectrode array (MEA) using Axion Biosystems Maestro 768 channel amplifier with the AxIS adaptive spike detector. The average of the burst percentages across electrodes is calculated to report a well-level value. The recordings before and after chemical treatment are used to calculate a percent change in the mean burst percentage in each well.Data from the assay component CCTE_Shafer_MEA_acute_burst_percentage_mean was analyzed into 1 assay endpoint. This assay endpoint, CCTE_Shafer_MEA_acute_burst_percentage_mean, was analyzed in the negative analysis fitting direction relative to DMSO as the negative control and baseline of activity. Using a type of functional reporter, gain or loss-of-signal activity can be used to understand electrical activity.
Spontaneous activity in the cortical cultures was recorded using an Axion Biosystems Maestro 768 channel amplifier and Axion Integrated Studios (AxIS) v1.8 (or later) software. The amplifier recorded from all channels simultaneously (gain = 1200 x; sampling rate = 12.5 kHz/channel): raw signals were filtered with a Butterworth band-pass filter (300-5000 Hz), which filters out slower local field potentials leaving only fast potentials, i.e., "spikes", arising from extracellular currents associated with action potentials (Pine 2006; Wheeler and Nam 2011). On-line spike detection of filtered signals was conducted with the AxIS adaptive spike detector, using a threshold of 8x the root mean squared (rms) noise on each channel. Any electrodes with rms noise levels greater than 5 uV were grounded (e.g., no data were recorded). Once grounded, an electrode was grounded for the duration of the experiment. All recordings were conducted at 37 C. Wells were deemed usable if on the day of the exposure >/= 10 electrodes were active (defined as >/= 5 spikes/min). On DIV 13 or 15, a minimum of three wells from one cortical culture preparation were treated with each compound (0.03-40 uM). Prior to recording baseline activity, each mwMEA plate was placed in the Maestro at 37 C and allowed to sit for 20 min while firing rates stabilized. Baseline activity (40 min) was recorded before the addition of each compound. An additional 40 min of spontaneous activity was recorded in the presence of each compound. Changes in network parameters relative to baseline were assessed following compound treatment.

Compound	AC50	outcome
C=CCOC(Cn1ccnc1)c1ccc(Cl)cc1Cl (centres undefined)	2.09 µM (active)	
CC(C)(C)[C@@H](O)[C@@H](Cc1ccc(Cl)cc1)n1cncn1		inactive
C#CCOC(=O)[C@@H](C)Oc1ccc(Oc2ncc(Cl)cc2F)cc1		inactive
Cc1nn(C)c(Oc2ccccc2)c1C=NOCc1ccc(C(=O)OC(C)(C)C)cc1	3.26 µM (active)	
O=C(c1ccc(O)cc1O)c1ccc(O)cc1O		inactive
COC(=O)c1ccccc1C(=O)O		inactive
O=C(Nc1ccc([N+](=O)[O-])cc1Cl)c1cc(Cl)ccc1O	0.269 µM (active)	
CCCCC(CC)CN1C(=O)C2C3C=CC(C3)C2C1=O (centres undefined)	36 µM (active)	
CSC(=O)c1cccc2nnsc12		inactive
CCNc1nc(N)nc(Cl)n1		inactive
OB(O)O		inactive
CCCN(CCC)c1c([N+](=O)[O-])cc(C(F)(F)F)c(N)c1[N+](=O)[O-]		inactive
CC(C)CCCCCCc1ccc(O)cc1	12.6 µM (active)	
CC(C)(c1ccc(O)cc1)c1ccc(O)cc1	28.6 µM (active)	
O=C(c1ccccc1)C1CCCCC1	20 µM (active)	
N#CSCSc1nc2ccccc2s1	25.5 µM (active)	
CC1(C)C(C=C(Cl)Cl)C1C(=O)OCc1cccc(Oc2ccccc2)c1 (centres undefined)	20 µM (active)	
Oc1ccc(C(c2ccc(O)cc2)C(Cl)(Cl)Cl)cc1	5.91 µM (active)	
O=C(O)c1ccccc1		inactive
